DT40 TDP1 CPT: DT40-hTDP1 cell growth loss with CPT. 420,000 compounds, 12% hits. chicken DT40 Tdp1-/-;hTDP1 cells + 20 nM CPT, ATP luminescence, 48 h. Potency, µM (top dose mostly 46.2 µM), usual class: inhibitors; further: nearly all actives have a fitted effect of over 55% in size
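Cell growth measured by CellTiter-Glo luminescence after a minimum 48 h, 37 C compound exposure with 20 nM CPT in Tdp1-knockout DT40 cells stably expressing hTDP1, seeded 400/well; qHTS titration format.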
TDP1 cell noCPT: qHTS for Inhibitors of human tyrosyl-DNA phosphodiesterase 1 (TDP1): qHTS in cells in absence of CPT. DT40 Tdp1-/- hTDP1 cells, no CPT, ATP luminescence, 48 h. Potency, µM (highest dose often 46.2 µM), actives largely listed as inhibitors. 420,000 compounds, 15% hits; further: nearly all actives have a fitted effect of over 55% in size
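Seeded 400 DT40-hTDP1 cells/well (vehicle DMSO, no 20 nM CPT); pinned compounds; ≥48 hr at 37 °C; CellTiter-Glo luminescence as viability measure.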
HT1080-NT tox: kills 2HG-producing HT-1080-NT fibrosarcoma cells. 360,000 compounds, 1.6% hits. Potency, µM (highest dose often 46.1 µM), most hits filed as cytotoxic. AID 686970. HT-1080-NT fibrosarcoma viability, CellTiter-Glo ATP luminescence, 48 h;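 further: NT is the 2HG producing partner of a matched IDH1 knockdown line; nearly all actives have a fitted effect of over 55% in size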
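Compounds were tested in concentration-response format on HT-1080-NT cells for 48 hours at 37 degrees C. Cell viability came from CellTiter-Glo luminescence; curves were classified by r2, response magnitude and activity.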
IL-1B inflam inh: blocks inflammasome-driven IL-1 beta release; THP-1 LPS/ATP IL-1B secretion, AlphaLISA, 16 h; hits give low values; activity change, % at 57.5 µM; 360,000 compounds, 4.7% hits; in the data active means activity change below about -50%; inconclusive means mostly about -30% to -49%
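Secreted IL-1B measured by AlphaLISA bead assay after 16 h compound exposure of THP-1 cells; compounds (final up to 57.5 uM) added 1 h before LPS (250 ng/mL) and ATP (1.25 mM) stimulation; lower signal means less secretion.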
HT1080 IDH1KD tx: kills HT-1080 cells with IDH1 knockdown. HT-1080 IDH1 knockdown viability, ATP luminescence, 48 h. Potency, µM (doses to about 46.1 µM), usual class: cytotoxic. 360,000 compounds, 2% hits
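Using the IDH1-knockdown HT-1080 line run in the same batch and compound series as the NT line, viability after 48 h at 37 °C was determined by CellTiter-Glo luminescence and expressed as % activity.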
A number is an active result; . = inactive; ? = inconclusive; / = not tested or not shown; [ ] = another dose, or the depositor's remark. Most compounds without a hit are left out; they make up all but 19% or so of the library. Unless noted, the call rests on the fitted dose curve; in most records, active means well fitted curve in the direction sought with a large enough effect; inconclusive means small, poorly fitted or top-dose-only effect, or another doubt; inactive means no such curve, though single readings can be large; an effect the other way counts as inactive or inconclusive.

SMILES	DT40 TDP1 CPT	TDP1 cell noCPT	HT1080-NT tox	IL-1B inflam inh	HT1080 IDH1KD tx
Cc1nc2n(c(=O)c1CCN1CCC(c3noc4cc(F)ccc34)CC1)CCC[C@H]2O	0.094µM	0.53µM	/	/	/
CCc1nn(CC(=O)NCCc2ccc(SC)cc2)c(=O)c2cc3sccc3n12	.	.	/	/	/
NC(Cc1ccc(O)c(O)c1)C(=O)O (centres undefined)	3.7µM	2.9µM	/	/	/
CC1(C)CC(=O)C(C2C3=C(CC(C)(C)CC3=O)OC3=C2C(=O)CC(C)(C)C3)=C(O)C1	.	.	.	.	.
CC(=O)Nc1nc2ccc(Br)cc2s1	13µM	?	.	.	?
N#C/C(=C\C1=C(N2CCOCC2)C(=C\c2ccc(Cl)cc2)/CC1)C(=O)Nc1ccccc1F	16µM	12µM	.	.	.
Cc1nc(Cl)sc1C(=O)Nc1ccccc1	.	.	.	.	.
Cc1ccc(C(=O)CNc2ccc(C)cc2C)cc1	23µM	16µM	.	.	.
COc1ccc(-c2oc(=O)c3cc(OC)c(OC)cc3c2/C=C/c2ccc(F)cc2)cc1	.	?	.	.	.
Cc1c(C(=O)N2CCCC(C)C2)sc2ncnc(NCCN3CCCCC3)c12 (centres undefined)	.[9.04 µM]	.	/	/	/
COc1ccc(CC(=O)N2N=C(C)CC2(O)C(F)(F)F)cc1OC (centres undefined)	.	.	.	.	.
CCN(C(=O)COc1cc(=O)n(CC)c2ccccc12)c1cccc(Cl)c1	15µM	?	.	.	.
Cc1ccc(NC(=O)Nc2ccc3c(c2)nc(C)n3C)cc1	.	.	.	.	.
COc1ccc(-c2oc3ccc(N4CCOCC4)cc3c2C#CC2(O)CCCCC2)cc1	?	16.4µM	?	.	20.6µM
CC1CN(CC(=O)NCCc2ccncc2)Cc2ccccc2O1 (centres undefined)	.[9.04 µM]	.	/	/	/
CCCOc1ccc(C(=O)NNC(=S)NC(=O)c2ccco2)cc1	3.3µM	2.9µM	?	.	23µM
CC(=O)N1CCN(c2ccc(NC(=O)c3ccccc3C)cc2)CC1	.	.	.	.	.
CCNc1nc(NCc2ccccc2)nc(SCC(N)=O)n1	.	?	.	.	.
O=C(CSc1nnc(-c2ccccc2)c(-c2ccccc2)n1)Nc1ccc(Br)cn1	?	?	.	.	.
CCCc1nn(C)c2c(=O)[nH]c(-c3cc(S(=O)(=O)N(CCO)CCO)ccc3OCC)nc12	?	.	.	.	.
CCOc1ccc(C(C(=O)NCC2CCCO2)N(C(=O)c2snc(C(N)=O)c2N)c2ccc(F)cc2)cc1 (centres undefined)	18µM	?	.	?	.
O=C(C[C@H]1C[C@H](C(=O)N2CCOCC2)[C@@]2(CCC3CCCC3)c3[nH]c4cc(-c5ccco5)ccc4c3CCN2C1=O)NCCN1CCOCC1	23µM	?	.	.	?
CC1=NN(c2ccc(C)cc2C)C(=O)C1C(c1ccccc1O)C1C(=O)N(c2ccc(C)cc2C)N=C1C (centres undefined)	.	.	.	.	.
COc1ccc(/C=C2/SC(=O)N(CCNC(=O)C3COc4ccccc4O3)C2=O)cc1 (centres undefined)	?	21µM	.	.	.
NC(=S)NNc1cc(Cl)cc(Cl)c1	13µM	?	.	.	.
SMILES	DT40 TDP1 CPT	TDP1 cell noCPT	HT1080-NT tox	IL-1B inflam inh	HT1080 IDH1KD tx
COc1cccc(-c2csc(N3CCN(C(=O)C4CCCCC4)CC3)n2)c1	?	?	.	-73	.
CCn1c(SCC(=O)Nc2ccc3[nH]c(=O)[nH]c3c2)nc2ccccc21	.	.	.	.	.
Cc1[nH]c2ccccc2c1/C=C/c1nc2ccccc2c(=O)n1-c1cccc([N+](=O)[O-])c1	?	18µM	?	.	?
Cc1cc(S(=O)(=O)Nc2ccc(-c3ccc(N4CCCCC4)nn3)cc2)c(C)cc1Cl	13µM	?	/	/	/
COCc1[nH]nc2c1C(c1sccc1C)C(C#N)=C(N)O2 (centres undefined)	.	?	.	-81.3	.
Cc1ccc(OCC(=O)Nc2c(C)nn(-c3ccccc3)c2C)c(Br)c1	?	23µM	.	?	.
CCN(CC)S(=O)(=O)c1cnccc1N1CCN(c2cccc(Cl)c2)CC1	?	16µM	.	-69	.
CC(NC(=O)c1cnn2c1NC(=C1CC1)C=C2C(F)F)c1ccncc1 (centres undefined)	.	.	/	/	/
COc1ccc(C(=O)CCC(=O)N2CCN(c3ccccc3)CC2)cc1	16µM	?	.	.	.
NC(=O)c1ccc(NC(=O)COC(=O)C2(c3cccc(F)c3)CCCC2)cc1	?	26µM	.	.	.
CCOc1cccc2cc(-c3nc(-c4ccc(Cl)cc4)c(C)s3)c(=O)oc12	.	.	/	/	/
CC1=NN(c2ccc(Cl)cc2)C(=O)C1C(c1ccccc1O)c1c(C)[nH]n(-c2ccc(Cl)cc2)c1=O (centres undefined)	?	?	23µM	.	?
CCOc1ccc(-n2c(=O)[nH]cc(C(=O)Nc3ccc(OC)c(OC)c3)c2=O)cc1	.	.	.	.	.
Cc1c(CCOC(=O)c2ccc(N3CCOCC3)c([N+](=O)[O-])c2)sc[n+]1CC#N	4.61µM	2.59µM	23.1µM	-101.5	?
C=CCN=C1S/C(=C/c2cccc([N+](=O)[O-])c2)C(=O)N1CC=C	?	?	?	.	?
CN(CCCNC(=O)CSc1cc(=O)n(C)c2ccc(Cl)cc12)Cc1ccccc1	?	?	?	-54	?
CCC(CC)C(=O)c1c[nH]c(C(=O)NC2CCCCCC2)c1	.	.	.	-66	.
COc1ccc(-c2nnc(-c3cc(OC)c(OC)c(OC)c3)o2)cc1OC	15µM	15µM	.	/	.
COc1ccc(-c2nc3n(c(=O)c2C#N)CCS3)cc1	.	.	.	.	.
O=S(=O)(Nc1ccc(-c2ccc(N3CCCC3)nn2)cc1)c1ccc(Cl)cc1	15µM	?	/	/	/
Cc1ccc(N2C(=O)CCSC23C(=O)N(Cc2ccccc2)c2ccccc23)cc1F (centres undefined)	21µM	12µM	/	/	/
Cc1nc(NC(=O)c2ccco2)sc1-c1csc(Nc2ccc(Cl)cc2)n1	21µM	16µM	.	.	.
CSc1nsc(SC)c1NC(=O)OCCc1ccccn1	.	.	.	.	.
COc1ccc(CCNS(=O)(=O)c2c(C)nc3sc(C)cn3c2=O)cc1OC	.	.	/	/	/
Fc1ccccc1CSc1nc2ccccc2[nH]1	?	?	.	.	.
SMILES	DT40 TDP1 CPT	TDP1 cell noCPT	HT1080-NT tox	IL-1B inflam inh	HT1080 IDH1KD tx
O=c1[nH]c(CSc2ncc(C(F)(F)F)cc2Cl)nc2ccccc12	.	.	.	.	.
O=C(Nc1ccc(CN2CCOCC2)cc1)c1ccc(Cl)cc1Cl	.	.	?	.	.
CCC(=O)OCc1cnc(C)c2oc(=O)c(C(=O)Nc3ccccc3C(F)(F)F)cc12	.	.	/	/	/
COc1cccc(CN(C)C(=O)c2cccc(S(=O)(=O)Nc3cccc(C)c3)c2)c1OC	23.1µM	16.4µM	.	.	.
COc1ccc(S(=O)(=O)NCC(c2ccco2)N2CCOCC2)cc1C (centres undefined)	.	.	/	/	/
COc1ccc(C(=O)NC2CC2)cc1OC1CCN(Cc2cc(C)cc(C)c2)CC1	?	?	.	.	.
NC(=O)c1nsc(C(=O)N(c2cccc(F)c2)C(C(=O)NCC2CCCO2)c2c[nH]c3ccccc23)c1N (centres undefined)	.	.	?	-68	.
COc1ccc(S(=O)(=O)Nc2ccc(F)c(F)c2)cc1Cl	?	.	?	.	?

Source: PubChem BioAssay (National Center for Advancing Translational Sciences (NCATS))
